# The list is not random: actives were taken first. Their share in the collection is about 4%.
# PAX8 inh HTS – PAX8 transcriptional activity inhibition; RMG-I TPO-luciferase reporter, SteadyGlo, 24 h; 1.2% of 360,000 active; inhibition, % at 12.6 µM;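 active means mean replicate inhibition at least 60% with every replicate also reaching 60%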;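 further: luciferase light reporting Pax8 driven TPO promoter activity; plate controls were median of neutral control wells for no effect and mitoxantrone controls for full effect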
# Beta apoptosis – beta cell apoptosis inhibition | INS-1E cytokine-induced death, ATP luminescence, 48 h; percent of positive-control rescue, neutral wells zero | protection from apoptosis, % (no concentration beside the values) | 0.8% of 300,000 active;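 active means Every replicate reaches about 75%, or at least half do and their mean reaches it too, limit read from the data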;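 further: 0% = cytokine-treated negative control wells and 100% = positive control rescue; higher means more ATP so stronger rescue from cytokine killing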
# CSC inhib – cancer stem cell inhibition | cancer stem cell-like cells viability, luminescence | AID 2717 | 1.1% of 300,000 active | inhibition, % at 7.5 µM; in the data active means inhibition above about 75%; tested in HMLE shEcad cells
# Gli-Sufu block – Gli-Sufu pathway antagonism | 0.74% of 340,000 active | Sufu-KO-LIGHT fibroblasts, Gli luciferase reporter luminescence | AID 588413 | inhibition, % at 5 µM;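 active means inhibition above about 55%, limit read from the data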;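 further: 0% = DMSO-treated cells and 100% = wells with medium but no cells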
# Mdm2 MdmX PPI – disrupts the human Mdm2-MdmX interaction; SaOS-2 split-luciferase Mdm2/MdmX complementation, luminescence; 3% of 330,000 active; inhibition, % at 8 µM; O15151+Q00987;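 active means inhibition of at least 50% at 8 µM in the primary screen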
# Shn3 3UTR inh – inhibitors of Schnurri-3 3'UTR reporter in osteoblasts; 0.52% of 360,000 active; Clone20 osteoblast Shn3 3'UTR firefly luciferase, 24 h; inhibition, % at 12.5 µM;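 active means mean inhibition of at least 75% with every replicate also reaching 75%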;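 further: 0% = median of neutral control wells and 100% = pilot-screen positive control compound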
# Mdm2-MdmX conf – confirmation of human Mdm2/MdmX interaction inhibitors | shares compounds with Mdm2 MdmX PPI | Mdm2-MdmX binding, luminescent assay | inhibition, % at 8 µM | 55% of 10,000 active | AID 489028; in the data active means inhibition above about 40%
# Full FLuc ctr – counter-screen for Mdm2/MdmX inhibitors: full-length luciferase. SaOS-2 full-length luciferase counterscreen, luminescence. 77% of 6,200 active. AID 504607. shares compounds with Mdm2 MdmX PPI. inhibition, % at 8 µM;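 active means mean inhibition at 8 µM reaching about 37%, which flags the compound as non-specific, limit read from the data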;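 further: p53-null SaOS-2 cells with luciferase driven by a doxycycline-inducible promoter; compound on cells about two nights before reading with doxycycline added after day one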
# Gli-Sufu confirm – confirmation of Gli-SUFU pathway antagonists. Sufu-KO-LIGHT cells, Gli luciferase reporter, luminescence. shares compounds with Gli-Sufu block. 40% of 2,500 active. AID 602428. inhibition, % at 5 µM;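 active means mean inhibition at 5 µM reaching about 45%, limit read from the data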;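 further: plate controls were DMSO-treated cells for no effect and wells lacking cells for full effect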
# Gli cytotox – counter-screen for Gli-SUFU antagonists: cytotoxicity; Sufu-KO-LIGHT cells cytotoxicity, ATP luminescence; AID 651994; cytotoxicity, % at 5 µM; 32% of 2,500 active; shares compounds with Gli-Sufu block;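 active means mean cytotoxicity at 5 µM above about 25%, limit read from the data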;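 further: cells exposed to compound overnight for roughly 16 to 18 hours; plate controls were DMSO wells with cells for no effect and medium without cells for full effect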
# Wnt3a cs – Wnt3a reporter inhibition counter-screen; shares compounds with Gli-Sufu block; Wnt-LIGHT cells, Wnt3a-driven luciferase reporter, luminescence; inhibition, % at 6.25 µM; 20% of 2,500 active; AID 651995;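 active means mean inhibition above about 25%, limit read from the data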
# * hit, by the source's call; x = no result given.
SMILES,PAX8 inh HTS,Beta apoptosis,CSC inhib,Gli-Sufu block,Mdm2 MdmX PPI,Shn3 3UTR inh,Mdm2-MdmX conf,others
C/C=C/c1ccc(C2[C@@H]3CN(C(=O)C4CCC4)C[C@H]2N3)cc1 (stereo partly specified),3,x,x,x,x,x,x,
CCCN1[C@@H]2Cn3c(ccc(-c4cccc(C(=O)N(C)C)c4)c3=O)[C@H]1[C@@H](C(=O)OC)[C@@H]2CO,-14,x,x,x,x,x,x,
CC(C)(C)c1cc([N+](=O)[O-])cc(C(C)(C)C)c1O,67*,100*,47,51,88*,x,39,Gli-Sufu confirm=77*;Gli cytotox=42*;Wnt3a cs=72*
CC1=CC2OC3CC4OC(=O)C=CC=CC(=O)OCCC(C)C(O)C(=O)OCC2(CC1O)C4(C)C31CO1 (stereo unspecified),x,x,x,88*,x,89*,x,Gli-Sufu confirm=96*;Gli cytotox=82*;Wnt3a cs=104*
COC(=O)C1=C(c2ccccc2OCc2ccccc2)C[C@@H]2CC[C@H]1N2C(=O)NCc1ccc(N(C)C)cc1,-10,-5,47,9,62*,10,1,
O=C(Cc1ccccn1)N1CC2(C1)[C@@H](c1ccccc1)[C@@H](CO)N2Cc1ccccn1,-2,x,x,x,x,x,x,
CCn1c(O)c(N=Nc2cccc(S(=O)(=O)N3CCOCC3)c2)c(=O)n(CC)c1=S,0,1,-7,1,44,1,x,
Cc1ccc(Cn2nnnc2CN2CCC(n3nnc4cc(C(F)(F)F)ccc43)CC2)cc1,-2,19,-4,-1,71*,-3,28,
O=C(Cc1ccccc1)N1CCCCN2[C@H](C1)[C@@H](c1ccc(C#Cc3ccccc3)cc1)[C@@H]2CO,15,x,x,x,x,x,x,
COc1cc2c(cc1OC)-c1c(OC)c(OC)cc3c1C(C2)N(C)CC3 (stereo unspecified),x,x,26,3,44,-6,x,
COC(=O)C1=C(c2ccc(OCc3ccccc3)cc2)C[C@@H]2CC[C@H]1N2C(=O)NC1CCN(Cc2ccccc2)CC1,x,78*,48,51,85*,74,54*,Full FLuc ctr=62*
COc1cc2c(c(OC)c1OC)-c1ccc(C(=O)O)cc1[C@@H](NC(C)=O)CC2,-2,-6,-5,-4,8,16,x,
N#Cc1cc2c(nc1SCC(=O)Nc1cc(Cl)ccc1Cl)C1CCN2CC1,-71,13,45,-38,84*,-14,99*,Full FLuc ctr=21
Cc1cc(-c2ccccc2)cc(-c2ccccc2)[n+]1CCc1ccccc1,85*,133*,16,92*,61*,76,12,Gli-Sufu confirm=92*;Gli cytotox=48*;Wnt3a cs=73*
COc1ccc2c(c1O)[C@]13CCN(C)[C@H](C2)[C@@H]1CCC(=O)C3,-15,-6,-16,0,18,-7,x,
COc1ccc(C#Cc2ccc([C@H]3[C@@H](CO)N4CCCCN(C(=O)Cc5ccncc5)C[C@H]34)cc2)cc1,-13,x,x,x,x,x,x,
O=c1[nH]c(=O)n(-c2ccccc2)c(O)c1/C=C1/C(c2ccccc2)=Nc2ccccc21,-14,8,88*,-11,61*,-16,62*,Full FLuc ctr=75*
CCCN1[C@@H]2Cn3c(ccc(-c4ccccc4)c3=O)[C@H]1[C@@H](C(=O)OC)[C@@H]2CO,-1,x,x,x,x,x,x,
CC=Cc1ccc2n(c1=O)C[C@@H]1[C@@H](CO)[C@H](C(=O)OC)[C@H]2N1CC1CCOCC1 (mixture of isomers),-1,x,x,x,x,x,x,
COC(=O)[C@H]1[C@H](CO)[C@H]2Cn3c(ccc(-c4cccc(C(=O)N(C)C)c4)c3=O)[C@@H]1N2CC1CC1,-6,x,x,x,x,x,x,
COc1cc2c(cc1OC)[C@@H]1C(=O)c3ccc4c(c3O[C@@H]1CO2)C[C@H](C(C)C)O4,12,133*,41,83*,58*,78,39,Full FLuc ctr=64*;Gli-Sufu confirm=85*;Gli cytotox=42*;Wnt3a cs=53*

# Assay outcomes deposited in PubChem by several laboratories.
